From PubChem BioAssay (NCATS) come the findings set out here.

The target in test [1] is Alpha-galactosidase (Coffea arabica) (UniProt Q42656). The test is described as follows: Counterscreen for Glucocerebrosidase Inhibitors: qHTS Assay for Coffee Bean alpha-Galactosidase at pH 4.5 (AID 957). Also: series mostly up to about 77 µM. A digest of the protocol:
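Coffee bean alpha-galactosidase 2 nM, substrate 4-MU-alpha-Gal 80 uM, pH 4.5 citrate/Tween-20, 20 min RT. Cpd titration 0.7 nM–77 uM. Stop pH 10, fluorescence 365/440 nm; Hill-equation AC50.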

The target is the same in test [2]. Briefly: Counterscreen for Glucocerebrosidase Inhibitors: qHTS Assay for Coffee Bean alpha-Galactosidase at pH 5.9 (AID 998). Put shortly: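 Compounds were titrated from 0.7 nM to 77 uM against green coffee bean alpha-galactosidase (2 nM) using 80 uM fluorogenic 4-methylumbelliferyl substrate. After 20 min at room temperature, reactions were stopped at pH 10 and read by fluorescence.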

The target in test [3] is Chromobox protein homolog 1 (Homo sapiens) (UniProt P83916). Briefly: qHTS Validation Assay for Inhibitors of HP1-beta Chromodomain Interactions with Methylated Histone Tails (AID 488953). Also: nearly all actives have a fitted effect of over 50% in size. Also: potency is read from the fitted curve at half-maximal effect. A digest of the protocol:
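50 nM HP1-beta + 50 nM biotin-H3(1-18)K9me3, PBS pH 7.4, 0.01% Tween-20, 30 min RT; compound added, 30 min RT; AlphaScreen beads 10 ug/mL final, 30 min dark; luminescence read.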

Test [4] in a line: Cell Viability - LYMP2-005 (AID 967). Also: series mostly up to about 92 µM. A digest of the protocol: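 LYMP2-005 human lymphoblastoid cells (2500/well) were treated with compounds for 24 h at 37 C. Intracellular ATP was then measured by CellTiter-Glo luminescence after 30 min at room temperature. AC50 values came from Hill-equation fits of qHTS concentration-response data.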
Test [5] can be described thus: Cell Viability - LYMP2-009 (AID 968). Also: series mostly up to about 92 µM; nearly all actives have a fitted effect of over 55% in size.
The nature of test [6]: Cell Viability - LYMP2-011 (AID 969). Also: nearly all actives have a fitted effect of over 60% in size. A digest of the protocol:
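2500 cells/well, 5 hr 37 C; compound added, 24 hr 37 C; CellTiter-Glo 30 min RT; luminescence. qHTS concentration-response, Hill-equation AC50. Tetraoctylammonium bromide positive control.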

Test [7] in a line: Cell Viability - LYMP2-013 (AID 970). Also: series mostly up to about 92 µM; nearly all actives have a fitted effect of over 55% in size. A digest of the protocol:
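qHTS; 2500 lymphoblastoid cells/well; 5 hr 37 C settle; cpd 24 hr 37 C; CellTiter-Glo, 30 min RT; luminescence. AC50 = Hill fit.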

Test [8] in a line: Cell Viability - LYMP2-017 (AID 972). Also: series mostly up to about 92 µM; nearly all actives have a fitted effect of over 55% in size. A digest of the protocol: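 2500 cells/well, 5 h 37 C; cpd 24 h 37 C in complete medium; CellTiter-Glo, 30 min RT; luminescence (ATP). AC50 via Hill fit, qHTS.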
Test [9] can be described thus: Cell Viability - LYMP2-019 (AID 973). Also: nearly all actives have a fitted effect of over 55% in size. A digest of the protocol: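 Luminescent ATP read-out (CellTiter-Glo, 30 min room temperature) served as the viability measure after 24 hr treatment of lymphoblastoid cells at 37 C. Concentration-response data were fitted to the Hill equation for AC50.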
Test [10] is described as follows: Cell Viability - LYMP2-021 (AID 974). A digest of the protocol:
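Plate 2500 lymphoblastoid cells per well and incubate 5 hr at 37 C. Add compounds over a concentration range and incubate 24 hr at 37 C. Add CellTiter-Glo, wait 30 min at room temperature, read luminescence.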

The nature of test [11]: Cell Viability - LYMP2-023 (AID 975). Put shortly:
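2500 cells/well, 5 hr 37 C; cpd 24 hr 37 C; CellTiter-Glo, 30 min RT; luminescence. qHTS conc-response, Hill fit -> AC50. Pos ctrl tetraoctylammonium bromide.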

Test [12] is described as follows: Cell Viability - LYMP2-025 (AID 976). Also: series mostly up to about 92 µM. Put shortly:
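Seed 2500 LYMP2-025 cells/well; 5 hr at 37 C; add compound; 24 hr at 37 C; add CellTiter-Glo; 30 min RT; read luminescence. AC50 from Hill-modelled concentration-response.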

Test [13] is described as follows: Cell Viability - LYMP2-002 (AID 977). Also: series mostly up to about 92 µM. A digest of the protocol: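 Cytotoxicity is scored as concentration-dependent loss of cellular ATP in a human lymphoblastoid line after 24 hr compound treatment at 37 C. AC50 is obtained by modelling concentration-response data with the Hill equation.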
Test [14] is described as follows: Cell Viability - LYMP2-006 (AID 978). Also: series mostly up to about 92 µM; nearly all actives have a fitted effect of over 60% in size. Put shortly:
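Potency values are Hill-fit AC50s for decreases in intracellular ATP (CellTiter-Glo luminescence). LYMP2-006 lymphoblastoid cells, 2500 per well, were exposed to compound in complete culture medium for 24 hr at 37 C.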

Test [15] can be described thus: Cell Viability - LYMP2-008 (AID 980). Also: nearly all actives have a fitted effect of over 60% in size. A digest of the protocol:
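qHTS, human lymphoblastoid line, 2500 cells/well; 5 hr preincubation, 24 hr compound, 37 C. CellTiter-Glo ATP luminescence. AC50 via Hill equation. Tetraoctylammonium bromide positive control.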

Test [16] is described as follows: Cell Viability - LYMP2-014 (AID 983). Also: series mostly up to about 92 µM; nearly all actives have a fitted effect of over 50% in size. A digest of the protocol:
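Luminescent ATP signal (CellTiter-Glo, 30 min at room temperature) serves as the viability read-out after 24 hr compound exposure at 37 C. Cells were seeded at 2500 per well and settled 5 hr beforehand.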

Test [17] is described as follows: Cell Viability - LYMP2-016 (AID 984). Also: nearly all actives have a fitted effect of over 55% in size. A digest of the protocol:
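Cytotoxicity was scored by luminescent ATP content (CellTiter-Glo) after 24 h compound exposure at 37 C of a human lymphoblastoid line at 2500 cells/well. Concentration-response data were fitted to the Hill equation for AC50.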

A short description of test [18]: Cell Viability - LYMP2-026 (AID 989). Also: nearly all actives have a fitted effect of over 50% in size. Put shortly:
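Luminescent ATP signal (CellTiter-Glo, 30 min room temperature) measures viable lymphoblastoid cells after 24 hr compound treatment at 37 C. Decreased ATP reflects acute toxicity; AC50 values come from Hill-equation modeling.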

Test [19] is described as follows: Cell Viability - LYMP1-002 - Assay at 24 hr (AID 993). A digest of the protocol: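 Cells plated 2500/well, 5 hr 37 C; compounds added, 24 hr 37 C; CellTiter-Glo added, 30 min RT; luminescence read. Tetraoctylammonium bromide positive control. Hill-equation AC50.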
A short description of test [20]: qHTS Assay for Identification of Small Molecule Inducers of Hypoxia Response (AID 2120; active = well fitted curve in the direction sought with a large enough effect in the signal ratio, with a control signal flat, not every such curve was filed as active; the % refers to the signal ratio). Put shortly: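 ME-180 HRE-bla cells plated in Opti-MEM/0.5% dialyzed FBS, rested 4-5 h, then dosed with compound titrations by pin tool. After 17 h at 37 degrees C, CCF4 dye loaded 2.5 h at RT; 460/530 nm ratio gave %Activity and AC50.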
A general note: qHTS replaces the single test concentration by a dilution series.

Results filed as inconclusive are left out. The source made the active and inactive calls. Unless noted, calls follow the shape of the dose curve; as a rule, active = well fitted curve in the direction sought with a large enough effect; inconclusive = small, poorly fitted or top-dose-only effect, or another doubt; inactive = no such curve, though single readings can be large; an effect the other way counts as inactive or inconclusive.

Chain of Alpha-galactosidase (Coffea arabica) (Q42656 whole entry, looked up): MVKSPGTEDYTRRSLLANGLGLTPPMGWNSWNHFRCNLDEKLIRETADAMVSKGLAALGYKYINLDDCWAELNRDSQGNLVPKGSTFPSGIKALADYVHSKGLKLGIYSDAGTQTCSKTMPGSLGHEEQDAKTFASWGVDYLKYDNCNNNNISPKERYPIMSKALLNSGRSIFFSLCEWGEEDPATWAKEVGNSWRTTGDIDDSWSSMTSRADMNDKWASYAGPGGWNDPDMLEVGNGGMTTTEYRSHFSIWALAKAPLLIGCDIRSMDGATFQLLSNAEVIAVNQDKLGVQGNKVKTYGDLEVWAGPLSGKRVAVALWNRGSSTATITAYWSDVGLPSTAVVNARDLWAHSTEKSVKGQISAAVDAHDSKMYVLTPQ
Chain of Chromobox protein homolog 1 (Homo sapiens) (P83916 whole entry, looked up): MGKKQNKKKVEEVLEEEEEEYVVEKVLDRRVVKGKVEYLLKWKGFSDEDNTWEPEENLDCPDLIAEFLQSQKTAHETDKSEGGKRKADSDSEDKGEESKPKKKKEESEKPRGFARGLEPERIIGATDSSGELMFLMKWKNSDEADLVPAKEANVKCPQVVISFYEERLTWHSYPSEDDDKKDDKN

Regarding `CC(=O)C(C)=O`, the call in test [1] and in test [2] was inactive. For the same molecule, in [3], the Potency result is “inactive”.

For `CC(=O)/C=C/c1ccccc1`, the result in test [4], in [5], in test [6], in [7], in [8] and in [9] was inactive. The result in [10], in test [11], in test [12], in test [13], in [14] and in [15] was inactive. In addition, the molecule was classed as inactive in test [16], in test [17], in test [18], in test [19] and in [20].

With `Brc1c(Br)c(Br)c2n[nH]nc2c1Br`, the molecule was classed as inactive in [1] and in test [2]. Besides, the Potency entry in test [3] is “inactive”.

As to `COC1=CC(=O)OC(CCc2ccc3c(c2)OCO3)C1` (stereo unspecified), the outcome in [4], in [5], in test [6], in test [7], in test [8] and in [9] was inactive. Further, the call in test [10], in test [11], in test [12], in test [13], in test [14] and in [15] was inactive. Further, the outcome in test [16], in test [17], in test [18], in test [19] and in test [20] was inactive.

Take `c1ccc(Nc2ccc3ccccc3c2)cc1`: the result in test [4], in test [5], in test [6], in test [7], in test [8] and in test [9] was inactive. The molecule was called inactive in test [10], in test [11], in test [12], in [13], in test [14] and in [15]. Also, the result in [16], in test [17], in test [18], in [19] and in test [20] was inactive.

`CCOC(=O)c1ccccc1N`: the molecule was classed as inactive in test [4], in test [5], in [6], in [7], in test [8] and in [9]. In addition, the molecule was classed as inactive in test [10], in test [11], in test [12], in test [13], in test [14] and in test [15]. Moreover, the molecule was classed as inactive in test [16], in [17], in [18], in test [19] and in [20].

With `Nc1nc2[nH]c(=O)cnc2c(=O)[nH]1`, the molecule was classed as inactive in test [1] and in [2]. In test [3], the Potency is 0.0095 µM (active).

Consider `O=c1oc(Cl)c(Cl)c2ccccc12`, for which the result in test [1] and in test [2] was inactive. Besides, the Potency in test [3] is 39.8 µM (active).

Consider `COc1ccc2c(c1)CCC1C2CC[C@@]2(C)C1CC[C@@H]2NCCCCCCN1C(=O)C=CC1=O` (stereo partly specified), for which the Potency in [3] is 50.1 µM (active).

Take `c1ccc2c(c1)-c1cccc3cccc-2c13`: the call in test [4], in test [5], in test [6], in [7], in [8] and in [9] was inactive. Also, the call in test [10], in test [11], in [12], in test [13], in [14] and in test [15] was inactive. For the same molecule, the call in test [16], in [17], in test [18] and in [19] was inactive.

Turning to `Cn1ccnc1`, the molecule was classed as inactive in [1] and in test [2].

Consider `Oc1ccccc1Cl`, for which the call in test [4], in [5], in [6], in test [7], in [8] and in [9] was inactive. Besides, the result in [10], in test [11], in [12], in test [13], in [14] and in test [15] was inactive. Moreover, the outcome in test [16], in [17], in [18], in test [19] and in [20] was inactive.
